From paper PMC7862700, “An all-to-all approach to the identification of sequence-specific readers for epigenetic DNA modifications on cytosine”

target: ETV6 (Homo sapiens, UniProt P41212 1-452); experiment: DAPPL (digital affinity profiling via proximity ligation, sequencing); 10 mM Tris-HCl pH 7.5, 50 mM NaCl, 1 mM DTT, 4% glycerol, room temperature, 30 min; GST-TFs on glutathione beads, 16-mer random dsDNA library, 0.1% formaldehyde crosslink after washing; high values mean tight binding; details: protein: recombinant; tags: N-terminal GST; dsDNA, one strand shown
Sequence (P41212 whole entry, the tested form may be a part): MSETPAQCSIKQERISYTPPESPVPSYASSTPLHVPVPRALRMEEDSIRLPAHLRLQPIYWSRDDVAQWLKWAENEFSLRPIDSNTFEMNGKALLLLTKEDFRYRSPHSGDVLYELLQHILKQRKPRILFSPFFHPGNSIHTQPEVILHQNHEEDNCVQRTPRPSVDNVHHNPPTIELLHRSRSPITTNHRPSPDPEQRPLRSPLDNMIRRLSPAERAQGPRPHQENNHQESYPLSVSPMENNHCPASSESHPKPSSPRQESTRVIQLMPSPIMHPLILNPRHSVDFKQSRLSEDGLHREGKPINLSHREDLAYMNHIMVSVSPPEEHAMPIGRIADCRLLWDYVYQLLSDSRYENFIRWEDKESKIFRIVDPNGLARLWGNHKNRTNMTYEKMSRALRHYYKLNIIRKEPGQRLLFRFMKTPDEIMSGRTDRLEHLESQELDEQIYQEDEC
Method in brief: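 Beads coated with glutathione captured GST-fused human transcription factors that had been expressed in yeast, and the factors were then given DNA barcodes and pooled with a tag-only sample. The pools were incubated with 200 nmole of a random double-stranded 16-mer DNA library in Tris/NaCl/DTT/glycerol buffer for 30 min at room temperature, washed, crosslinked with 0.1% formaldehyde and proximity-ligated with BsaI/T4 ligase at 37 °C for 1 h. PCR amplification and Illumina NextSeq500 sequencing came last. Binding signal is each hexamer's read frequency for a factor divided by its frequency for the tag-only sample.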

Sequence	binding signal
CTGATG	1.72 fold enrichment (6-mer frequency, TF over GST control)
CCCGGA	2.89 fold enrichment (6-mer frequency, TF over GST control)
TATGTG	1.07 fold enrichment (6-mer frequency, TF over GST control)
ACCCGC	1.32 fold enrichment (6-mer frequency, TF over GST control)
CTCACC	1.08 fold enrichment (6-mer frequency, TF over GST control)
CCGTAT	1.24 fold enrichment (6-mer frequency, TF over GST control)
CTCACT	1.6 fold enrichment (6-mer frequency, TF over GST control)
TTCATC	1.23 fold enrichment (6-mer frequency, TF over GST control)
CTAACG	1.16 fold enrichment (6-mer frequency, TF over GST control)
CACACA	1.18 fold enrichment (6-mer frequency, TF over GST control)
TATTGC	1.38 fold enrichment (6-mer frequency, TF over GST control)
CGCTGC	1.18 fold enrichment (6-mer frequency, TF over GST control)
ACTGCA	1.2 fold enrichment (6-mer frequency, TF over GST control)
CACATT	1.15 fold enrichment (6-mer frequency, TF over GST control)
ACCGGA	3.16 fold enrichment (6-mer frequency, TF over GST control)
CGGATG	1.5 fold enrichment (6-mer frequency, TF over GST control)
ACTTGG	1.16 fold enrichment (6-mer frequency, TF over GST control)
GAATTC	1.2 fold enrichment (6-mer frequency, TF over GST control)
CGCCGA	1.16 fold enrichment (6-mer frequency, TF over GST control)
TGCAAA	1.06 fold enrichment (6-mer frequency, TF over GST control)

Sequence	binding signal
AAAAAC	1.26 fold enrichment (6-mer frequency, TF over GST control)
CTTTCT	1.52 fold enrichment (6-mer frequency, TF over GST control)
TGGTCC	1.18 fold enrichment (6-mer frequency, TF over GST control)
ATTCAA	1.33 fold enrichment (6-mer frequency, TF over GST control)
CTTACA	1.24 fold enrichment (6-mer frequency, TF over GST control)
CTTGCA	1.3 fold enrichment (6-mer frequency, TF over GST control)
GATATG	1.04 fold enrichment (6-mer frequency, TF over GST control)
TCACAT	1.23 fold enrichment (6-mer frequency, TF over GST control)
CTGGTC	1.08 fold enrichment (6-mer frequency, TF over GST control)
TATTAG	1.05 fold enrichment (6-mer frequency, TF over GST control)
ACGCTG	1.09 fold enrichment (6-mer frequency, TF over GST control)
TGTACG	1.18 fold enrichment (6-mer frequency, TF over GST control)
CTTTTA	1.31 fold enrichment (6-mer frequency, TF over GST control)
CCCCGC	1.16 fold enrichment (6-mer frequency, TF over GST control)
TTTCTG	1.46 fold enrichment (6-mer frequency, TF over GST control)
GTTTTA	1.13 fold enrichment (6-mer frequency, TF over GST control)
CCGATC	1.17 fold enrichment (6-mer frequency, TF over GST control)
GCCTTT	1.38 fold enrichment (6-mer frequency, TF over GST control)
TTCTTG	1.38 fold enrichment (6-mer frequency, TF over GST control)
